In ChEMBL document CHEMBL1201862, “PubChem BioAssay data set” (2004) one finds Potency data, which are given here for 68 molecules.

Hit rate of the full screen: of about 400,000 compounds, about 2,100 (0.53%) were called active. Not shown: some 14% with an inconclusive outcome. How the calls were made is not given here. Only a selection was taken, and actives are over-represented in it overall.

The target of the test is Ataxin-2 (Homo sapiens) (UniProt Q99700). Kind of test: qHTS for Inhibitors of ATXN expression. It is filed as functional. Background: Quantitative high-throughput screening tests each substance at several concentrations.
Ataxin-2 (Homo sapiens), sequence (Q99700 whole entry): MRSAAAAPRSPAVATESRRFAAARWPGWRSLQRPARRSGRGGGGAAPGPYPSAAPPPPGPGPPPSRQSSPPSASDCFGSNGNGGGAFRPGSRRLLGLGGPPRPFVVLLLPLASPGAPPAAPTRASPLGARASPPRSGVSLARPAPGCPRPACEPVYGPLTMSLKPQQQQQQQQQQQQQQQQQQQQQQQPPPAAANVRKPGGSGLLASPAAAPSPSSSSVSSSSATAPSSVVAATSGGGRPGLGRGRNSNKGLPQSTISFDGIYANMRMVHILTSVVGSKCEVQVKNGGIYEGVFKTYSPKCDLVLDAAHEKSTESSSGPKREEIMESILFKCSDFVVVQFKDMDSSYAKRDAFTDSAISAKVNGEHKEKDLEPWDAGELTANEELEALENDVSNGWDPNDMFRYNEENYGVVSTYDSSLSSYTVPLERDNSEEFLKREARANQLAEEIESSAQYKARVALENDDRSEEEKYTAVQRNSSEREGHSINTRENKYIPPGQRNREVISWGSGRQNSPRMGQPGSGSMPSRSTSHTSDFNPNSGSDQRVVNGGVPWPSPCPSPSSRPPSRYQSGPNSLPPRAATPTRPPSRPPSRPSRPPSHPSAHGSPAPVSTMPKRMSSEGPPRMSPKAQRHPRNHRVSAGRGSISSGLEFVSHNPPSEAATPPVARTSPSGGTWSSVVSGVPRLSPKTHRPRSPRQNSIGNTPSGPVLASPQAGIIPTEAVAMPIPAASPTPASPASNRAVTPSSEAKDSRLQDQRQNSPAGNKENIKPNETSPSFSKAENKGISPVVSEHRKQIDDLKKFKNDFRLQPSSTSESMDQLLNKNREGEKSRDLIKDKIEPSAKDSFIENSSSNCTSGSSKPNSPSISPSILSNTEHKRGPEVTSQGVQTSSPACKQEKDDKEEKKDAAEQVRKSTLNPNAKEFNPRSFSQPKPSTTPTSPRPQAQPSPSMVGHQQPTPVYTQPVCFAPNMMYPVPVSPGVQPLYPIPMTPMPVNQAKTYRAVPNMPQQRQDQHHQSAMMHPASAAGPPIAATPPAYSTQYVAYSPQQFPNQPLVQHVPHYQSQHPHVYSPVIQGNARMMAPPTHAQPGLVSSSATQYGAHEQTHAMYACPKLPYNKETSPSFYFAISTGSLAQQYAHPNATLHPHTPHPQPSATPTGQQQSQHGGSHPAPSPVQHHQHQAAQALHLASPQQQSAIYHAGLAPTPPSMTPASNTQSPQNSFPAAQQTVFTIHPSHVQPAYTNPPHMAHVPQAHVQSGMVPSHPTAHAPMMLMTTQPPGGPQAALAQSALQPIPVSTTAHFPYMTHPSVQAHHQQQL
As for `Cc1ccc(Cl)c(NC(=O)CSc2nnc(O)n2C2CC2)c1Cl`, the Potency result was “inactive”.
The result for `O=c1[nH][nH]c(=O)c2c(NS(=O)(=O)c3ccccc3)cccc12` reads “inactive”.
`COc1ccccc1C(=O)/C=C/c1ccc(N2CCCCC2)c([N+](=O)[O-])c1`: the Potency was 39.8 µM (active).
In the case of `COc1ccc(OC)c(NC(=O)c2c(NCc3ccc(OC)c(OC)c3)sc3c2CCC3)c1` it was 39.8 µM (active); in that of `COCCNc1oc(/C=C/c2ccccc2)nc1C#N`, “inactive”; in that of `COc1ccc(C2CC(c3cccs3)=NN2c2ccc(F)cc2)cc1OC` (stereo not drawn), “inactive”.
Regarding `O=c1oc2cc(O)ccc2c2ccccc12`, the Potency entry was “inactive”.
Take `Cc1cccn2c(=O)c3cc(S(=O)(=O)c4ccccc4)c(=N)n(Cc4ccco4)c3nc12`: the Potency entry was “inactive”.
In the case of `Cn1nc(C(=O)OCC(=O)Nc2ccccc2OC(F)F)c2ccccc2c1=O`, the Potency result is “inactive”.
The result for `Cc1ccc(C)c(OCCn2c(C3CC(=O)N(Cc4ccc(F)cc4)C3)nc3ccccc32)c1` (stereo not drawn) reads 39.8 µM (active).
Regarding `Cc1c(CCC(=O)O)c(=O)oc2c(C)c3occ(-c4ccc(Br)cc4)c3cc12`, the Potency result is “inactive”.
In the case of `COc1ccccc1/C=C/C=C1\Oc2c(ccc(O)c2CN(C)C)C1=O` it was “inactive”.
The result for `CCC(NC(C)C)C(O)c1ccc(O)c2[nH]c(=O)ccc12` (stereo not drawn) reads “inactive”; that for `Cc1cccc(NC(=O)CNC(=O)Cn2ncc(Cl)c(Cl)c2=O)c1C`, 21.2 µM (active); that for `CCn1nc(NC(=O)c2ccccc2)c2cc3cccc(C)c3nc21`, “inactive”.
In the case of `CC(C)=CCC/C(C)=C/CNC(=O)CC1C[C@H](C(=O)N2CCOCC2)[C@@]2(C)c3[nH]c4ccccc4c3CCN2C1=O` (stereo partly drawn) it was 31.6 µM (active).
Turning to `C/N=C1\C(=O)c2ccccc2C(O)=C1N(C(C)=O)c1ccc(Br)cc1`, the Potency is 14.1 µM (active).
In the case of `COc1ccc2c(CNCCc3cccs3)c(C(=O)O)n(Cc3cccc(F)c3)c2c1`, the Potency is 35.5 µM (active).
Turning to `Cc1nc(Cl)c2c(n1)N=C1CCCC(O)=C1O2`, the Potency result is “inactive”.
As to `CCOc1ccc(C2=CC(c3cc(Br)ccc3F)n3ncnc3N2)cc1Cl` (stereo not drawn), the Potency entry is “inactive”.
`COc1ccccc1/C=C/CN1CCC(CO)(Cc2ccccc2)CC1`: the Potency entry is “inactive”.
The result for `COc1cccc(-c2nnc(NC(=O)c3ccc(Cl)s3)o2)c1` reads 25.1 µM (active).
Turning to `NS(=O)(=O)c1cccc(NC(=O)CSc2n[nH]c(-c3cccs3)n2)c1`, the Potency entry was “inactive”.
Turning to `COc1ccccc1CNc1nc(NCc2ccc(C(C)C)cc2)c2sccc2n1`, the Potency was 31.6 µM (active).
`Cc1cc(NC2CCCCC2)n2c(n1)nc1ccccc12`: the Potency result is “inactive”.
The result for `O=c1c2ccccc2nc(-c2ccccc2)n1O` reads “inactive”; that for `CCOc1ccccc1NC(=O)Nc1ccc2nc(N3CCN(C)CC3)cc(C)c2c1`, 31.6 µM (active); that for `Cc1cc(=O)oc2cc3c(cc12)OCCN3`, “inactive”.
For the molecule `CC(C)CC1C(=O)N(Cc2cn(Cc3ccco3)nn2)CCS(=O)(=O)N1Cc1ccc(-c2cccc(CO)c2)cc1` (stereo not drawn), the Potency was 35.5 µM (active).
As to `O=C(Nc1cccc(Cl)c1)NC1CC2CCC(C1)N2Cc1ccco1` (stereo not drawn), the Potency entry is “inactive”.
In the case of `CN(C)Cc1c(O)ccc2cc(-c3nc4ccccc4n3C)c(=O)oc12` it was “inactive”.
On to `COc1ccc(-c2cc(C(=O)Nc3ccc(C(N)=O)cc3)c3ccccc3n2)cc1OC`, for which the Potency entry is “inactive”.
For the molecule `O=C1OCCN1C(=O)[C@H]1[C@H](c2ccc(F)cc2)C(c2ccccc2)=NN1c1ccccc1`, the Potency entry was “inactive”.
With `CCN1CCN(c2nc(Nc3cc(OC)ccc3OC)nc(Nc3cc(OC)ccc3OC)n2)CC1`, the Potency entry is “inactive”.
`Cc1ccc2c(c1)OC(c1ccc3c(c1)OCCO3)CC2=O` (stereo not drawn): the Potency result is “inactive”.
In the case of `COCCCC1CCN(C(=O)C2CCC(=O)N(CCCc3ccccc3)C2)CC1` (stereo not drawn), the Potency entry was “inactive”.
Turning to `O=C(O)c1ccn2c(C(=O)c3ccc(Cl)cc3)c(-c3ccccc3)cc2c1`, the Potency entry was “inactive”.
On to `OC(CNc1ccnc2cc(Cl)ccc12)CNC1CCCCC1` (stereo not drawn), for which the Potency is 39.8 µM (active).
In the case of `CN(c1ccccc1)S(=O)(=O)c1ccc(Cl)c(C(=O)Nc2nn[nH]n2)c1` it was “inactive”; in that of `O=C(N/N=C/c1ccc(N2CCOCC2)cc1)c1ccccc1NS(=O)(=O)c1cccs1`, “inactive”; in that of `COc1ccc(-c2cc(C(F)(F)F)n3nc(C(=O)NCCCN4CCOCC4)cc3n2)cc1`, “inactive”.
`Cc1cccc(OC(=O)c2ccc3c(=O)n4c(nc3c2)CCC4)c1`: the Potency entry was “inactive”.
As for `CC(C)(C)c1cc(C(c2cccnc2)N2CCN(CCO)CC2)cc(C(C)(C)C)c1O` (stereo not drawn), the Potency is 25.1 µM (active).
As for `O=C(C=Cc1ccccc1F)c1ccccc1`, the Potency is 31.6 µM (active).
`COc1ccccc1[C@H]1C(c2cccc(C)c2)=NN(c2ccccc2)[C@@H]1CO`: the Potency entry is “inactive”.
On to `O=C(CNC(=O)c1ccccc1Br)N/N=C/c1ccccc1O`, for which the Potency entry is “inactive”.
The result for `CC(C)(C)OC(=O)NCCc1nnc(S(=O)(=O)Cc2ccc(Cl)cc2Cl)o1` reads 17.8 µM (active); that for `CN(CCC#N)C(=O)COC(=O)c1c2c(nc3ccccc13)/C(=C\c1ccco1)CC2`, “inactive”; that for `Cc1nc2ccccc2c(=O)n1/N=C/c1ccc(O)c(O)c1O`, “inactive”.
For the molecule `CCOc1ccc(NC(S)=Nc2cccnc2)cc1`, the Potency entry is “inactive”.
Turning to `CCn1cc(C(=O)OCC(=O)Nc2ccc(C)c(Cl)c2)c(=O)c2ccc(C)nc21`, the Potency entry was “inactive”.
The result for `CC(C)(C)c1ccc(C(=O)Nc2cccc3c(=O)[nH][nH]c(=O)c23)cc1` reads “inactive”; that for `Cc1ccc(-c2cc(C(=O)Nc3ccccn3)c3ccccc3n2)o1`, “inactive”; that for `CC(C)c1ccc(NC2=NC(=N)c3ccccc32)cc1`, 39.8 µM (active).
Consider `Clc1cccc(N2CCN(c3ncnc4c3nc3n4CCCCC3)CC2)c1`, for which the Potency was 14.1 µM (active).
In the case of `CC(C)(C)C(=O)NC(=S)Nc1ccc(C(F)(F)F)cc1`, the Potency result was “inactive”.
On to `CN(C)c1ccc(C2C3CCCc4ccccc4C3=NN2C)cc1` (stereo not drawn), for which the Potency result was “inactive”.
The result for `Cc1oc(CC(C)C)cc1C(=O)NCCCC(=O)O` reads “inactive”; that for `COCCNC(=O)c1ccc(Cn2c(SCC(N)=O)nc3ccccc3c2=O)cc1`, “inactive”.
On to `CCOc1cc(C2NN=C(c3ccc(C)cc3)S2)ccc1O` (stereo not drawn), for which the Potency result was “inactive”.
The result for `CC(=O)c1ccc(NC(=O)COC(=O)C2CC3C=CC2C3)cc1` (stereo not drawn) reads “inactive”.
In the case of `O=C(/C=C/c1ccco1)Nc1ccc2nc3n(c(=O)c2c1)CCCC3`, the Potency result is “inactive”.
Consider `COC(=O)c1cc2c(=O)c3ccccc3oc2nc1/C=C/N(C)C`, for which the Potency entry is “inactive”.
Regarding `Cc1c(O)c(CN2CCCCC2)cc2c3c(c(=O)oc12)CCC3`, the Potency result was “inactive”.
Turning to `Nc1cccc2nc3ccccc3cc12`, the Potency result is “inactive”.
As to `COc1cccc(-c2nn(-c3ccccc3)cc2CN(C)Cc2c(C)nc3ccccn23)c1`, the Potency is 39.8 µM (active).
Consider `COC(=O)c1cn(C(=O)c2cc(C)cc(C)c2)c2ccccc12`, for which the Potency entry was “inactive”.
With `CC(=O)NC(CC(C)C)C(=O)NC(Cc1ccccc1)C(=O)CCl` (stereo not drawn), the Potency was 18.9 µM (active).
